# Screening data (PubChem BioAssay)
# PGK inhibitor: T. brucei PGK inhibition; AID 602233; Potency, µM (doses to about 57.5 µM), for inactives: at the top dose activity change, negative = inhibition, hits mostly inhibitors; actives 0.043% (n = 380,000); PGK/GAPDH coupled, Kinase-Glo luminescence, 60 min; note: % is set by controls: 0 for no effect and ±100 for the full control effect; nearly all actives have a fitted effect of over 60% in size
#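 Luminescent ATP detection (Kinase-Glo Plus) follows a 60-minute room-temperature incubation, with wells lacking PGK as controls. Buffer: 100 mM TEA (pH 7.6), 5 mM MgCl2, 0.01% Tween-20. Coupling enzyme GAPDH (100 nM final) supplies unstable 1,3-BPG in-well.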
# ELG1 repair inh: inhibitors of ELG1-dependent DNA repair in HEK293T cells | HEK293T ELG1-luciferase reporter, luminescence, 16 h; DNA damage induced by 5-fluorouridine | Potency, µM (series often up to 46.1 µM), for inactives: top-dose activity change, negative = inhibition, hits mostly inhibitors | actives 2.3% (n = 330,000) | AID 504467; note: % is set by controls: 0 for no effect and ±100 for the full control effect; nearly all actives have a fitted effect of over 55% in size
#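 Overnight (16 hr) co-exposure of 2,000 cells/well to 5-fluorouridine and compound at 37 °C preceded detection. Luciferase was quantified via ONE-Glo luminescence; loss of signal denotes inhibition.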
# Tb PFK inh-1: blocks T. brucei phosphofructokinase | actives 0.17% (n = 330,000) | AID 485367 | Potency, µM (doses to about 57.5 µM), for the others: at the highest dose activity, negative = inhibition, hits mostly inhibitors | T. brucei PFK, ADP-Glo luminescence | O15648;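 note: 0% = uninhibited 1x PFK enzyme wells and -100% = no-enzyme wells; nearly all actives have a fitted effect of over 60% in size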
# Target sequence (O15648 whole entry, looked up): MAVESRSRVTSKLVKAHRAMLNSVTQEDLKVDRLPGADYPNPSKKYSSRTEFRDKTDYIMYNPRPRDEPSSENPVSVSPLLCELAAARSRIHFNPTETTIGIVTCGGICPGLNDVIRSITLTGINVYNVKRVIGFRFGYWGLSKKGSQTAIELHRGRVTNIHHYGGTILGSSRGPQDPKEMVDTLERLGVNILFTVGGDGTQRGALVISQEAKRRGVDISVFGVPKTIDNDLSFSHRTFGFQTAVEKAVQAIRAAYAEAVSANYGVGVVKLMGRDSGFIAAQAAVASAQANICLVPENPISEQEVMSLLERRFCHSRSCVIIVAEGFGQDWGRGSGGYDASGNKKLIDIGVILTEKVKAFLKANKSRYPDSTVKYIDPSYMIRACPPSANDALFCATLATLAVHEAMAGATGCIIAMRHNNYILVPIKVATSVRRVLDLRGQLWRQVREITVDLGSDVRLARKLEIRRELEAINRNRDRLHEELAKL
#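 ADP-Glo luminescence quantified ADP after 45 min at room temperature, with 1.25 nM T. brucei PFK, 0.1 mM ATP and 0.5 mM fructose-6-phosphate in pH 8.0 TEA buffer. qHTS titrations up to 57 µM; curves classified by quality.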
# PKM2 act: activators of human pyruvate kinase M2. P14618. purified PKM2, Kinase-Glo ATP luminescence, activation; response scale: 0% is enzyme alone, no compound. Potency, µM (highest dose often 57.5 µM), inactives show at the highest dose activation, actives largely listed as activators. actives 0.34% (n = 260,000); note: % is set by controls: 0 for no effect and ±100 for the full control effect; nearly all actives have a fitted effect of over 55% in size
#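 Purified hPK-M2 (>95% pure) converted ADP (0.1 mM final) to ATP with 0.5 mM PEP in 50 mM imidazole pH7.2, KCl, MgCl2, Tween 20, BSA; 1 h at room temperature. ATP detected by Kinase-Glo luminescence.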
# Rango release inh: prevents RanGTP from dissociating the Rango-importin beta complex. O95149+P62826. Biochemical FRET Rango-importin beta, RanGTP-induced dissociation. Potency, µM (highest dose often 46.1 µM), for the others: at the top dose activity change, negative = inhibition. actives 0.071% (n = 340,000). AID 540253; calls by dose curve; note: % of control where 0% means no effect; nearly all actives have a fitted effect of over 45% in size
#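 Rango FRET biosensor (snurportin-1 IBB flanked by N-terminal EYFP and C-terminal CFP10) at 0.1 uM, with 0.25 uM importin beta in PBS, 1mM DTT, 0.02% Tween-20, 0.1% BSA. 0.6 uM Ran, 2mM GTP and 0.2 uM RCC1 were then added for 45 min at room temperature. Inhibition read as loss of FRET rise.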
# Rango-impB inh: Rango-importin beta binding inhibition; Potency, µM (highest dose often 92.2 µM), for inactives: at the top dose inhibition of complex formation; actives 0.031% (n = 340,000); Q14974; Rango CFP/YFP FRET sensor + importin beta, 45 min; calls by dose curve;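 note: 0% = DMSO wells and 100% = buffer wells lacking importin beta; nearly all actives have a fitted effect of over 15% in size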
#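 FRET biosensor Rango (snurportin 1 IBB between N-terminal EYFP and C-terminal Cerulean), 50 nM in PBS/1 mM DTT/0.02% Tween-20/0.1% BSA, preincubated 5 min RT with compound; 0.125 microM importin beta added, 45 min RT, CFP/YFP FRET ratio read.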
# Tb PFK KinaseGlo: Tb phosphofructokinase inhibition, orthogonal luminescence | shares compounds with Tb PFK inh-1 | Tb PFK enzyme, ATP depletion, Kinase-Glo Plus luminescence | actives 47% (n = 1,100) | Potency, µM (series often up to 57.5 µM), inactives show at the top dose inhibition; calls by dose curve; note: nearly all actives have a fitted effect of over 60% in size
# Tb PFK inh-2: T. brucei PFK enzyme inhibition, hit validation. actives 41% (n = 1,100). shares compounds with Tb PFK inh-1. purified T. brucei PFK, ADP-Glo luminescence, 45 min. Potency, µM (highest dose often 57.5 µM), without a hit: at the highest dose activity change, negative = inhibition, usual class: inhibitors;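 note: plate controls were full PFK enzyme control for no effect and no enzyme control for full effect; nearly all actives have a fitted effect of over 60% in size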
# Starred values were filed as active, the others as inactive; i = inactive; ? = inconclusive; · = not tested or not shown. This is a sample that favours compounds with a hit; in the whole collection about 2.4% have one here. Unless noted, calls come from the whole dose curve; as a rule, active = well fitted curve in the direction sought with a large enough effect; inconclusive = small, poorly fitted or top-dose-only effect, or another doubt; inactive = no such curve, though single readings can be large; an effect the other way counts as inactive or inconclusive. Potency is the fitted concentration of half-maximal effect.
SMILES,PGK inhibitor,ELG1 repair inh,Tb PFK inh-1,PKM2 act,Rango release inh,Rango-impB inh,Tb PFK KinaseGlo,Tb PFK inh-2
CS(=O)(=O)Nc1ccccc1C(=O)OCC(=O)N1CCC(c2ccccc2)=N1,i,0%,?,·,8%,-2%,?,?
Cc1cccc(C(=O)OCC(=O)c2ccc(CC(=O)N3CCOCC3)s2)c1C,-16%,6%,?,·,-8%,?,?,-17%
O=Cc1cccc(OC(=O)/C=C/c2ccco2)c1,?,?,24µM*,7%,17%,-4%,6.7µM*,12µM*
O=S(=O)(Nc1ccccc1F)c1cccc(NC(=S)NCCN2CCOCC2)c1,i,0%,7.6µM*,·,-9%,-1%,2.4µM*,3.8µM*
Cc1cc(=O)[nH]c(Nc2ccc(Cl)cc2)n1,-8%,10%,21µM*,·,1%,3%,8.5µM*,19µM*
O=C(COC(=O)c1ccc(Cl)c(S(=O)(=O)N2CCOCC2)c1)Nc1ccc2[nH]c(=O)[nH]c2c1,1%,-11%,?,·,8%,0%,?,?
CCC1(C)Cc2ccccc2-c2c1c(=O)n(Cc1ccccc1)c1nnnn21 (stereo not drawn),-18%,-13%,19%,2%,2%,?,·,·
CC(=O)NC1=NC(=O)/C(=C/c2cc(C)n(-c3cccc(C(=O)O)c3)c2C)S1,?,-15%,?,0%,?,?,?,?
CN1CCc2nc3sc(C(=O)NC4CC4)c(N)c3cc2C1,7%,0%,8%,2%,-7%,?,·,·
CN1CCN(C(=O)COc2ccc3ccccc3c2)CC1,3%,?,-1%,·,0%,2%,·,·
N#CC(c1ccc(Cl)nn1)c1c(F)cccc1Cl (stereo not drawn),-3%,-11%,-1%,-2%,-10%,?,·,·
O=C(Cc1c[nH]c2ccccc12)NNCc1ccc(N(CCCl)CCCl)cc1,-5%,·,·,·,-23%,-2%,·,·
Cc1ccc(N=Nc2cc(C)ccc2N)cc1,-20%,?,-21%,-34%,20%,0%,·,·
NS(=O)(=O)c1cccc(NC(=O)COc2ccc([N+](=O)[O-])cc2)c1,9%,?,7.6µM*,0%,1%,-3%,21µM*,13µM*
Cc1ccc(NC(=O)c2ncn(CCCNCCN3CCOCC3)n2)cc1C,2%,·,·,·,17%,1%,·,·
COc1ccc(/C=C2\Oc3cc(OC(=O)N4CCOCC4)ccc3C2=O)c(OC)c1,2%,-4%,0%,2%,?,?,·,·
CC(=O)Nc1ccc(CC(=O)N2CCN(Cc3ccccc3)CC2)cc1,i,2%,0%,-2%,10%,5%,·,·
O=C(NCc1cccc(Cl)c1)c1cc(COc2ccc3ncccc3c2)on1,7%,?,15µM*,2%,1%,-5%,12µM*,13µM*
CN(C)CCn1nnnc1SCC1=C(C(=O)O)N2C(=O)[C@@H](NC(=O)Cc3csc(N)n3)[C@H]2SC1,-6%,27%,12µM*,·,-16%,?,6%,-7%
O=C(O)c1cc(O)c2c(c1)[C@H]([C@H]1c3cc(C(=O)O)cc(O)c3C(=O)c3c(O[C@@H]4O[C@H](CO)[C@@H](O)[C@H](O)[C@H]4O)cccc31)c1cccc(OC3O[C@H](CO)[C@@H](O)[C@H](O)[C@H]3O)c1C2=O (stereo partly drawn),?,?,?,·,18µM*,?,?,4.8µM*
Cc1c(Br)c([N+](=O)[O-])nn1CC(=O)Nc1cccc2nonc12,-1%,7%,7.6µM*,-27%,-16%,4%,4.8µM*,2.7µM*
COC(=O)[C@@H]1C[C@@]2(O)[C@@H](O)[C@@H](O)[C@@H](O)C[C@H]2N1Cc1cccnc1,·,·,·,1%,·,·,·,·
O=C(NNS(=O)(=O)c1ccccc1F)c1cc(-c2ccccc2)n[nH]1,-8%,4%,?,21%,19%,1%,-29%,?
Nc1nc2ccccc2n1CCOc1ccc(F)cc1,2%,-25%,?,9%,-10%,-1%,13µM*,21µM*
C=CCn1c(=O)[nH]c2cc(C(=O)N3CCN(c4ccc(C(C)=O)cc4)CC3)ccc2c1=O,i,18µM*,?,0%,-1%,?,?,?
SMILES,PGK inhibitor,ELG1 repair inh,Tb PFK inh-1,PKM2 act,Rango release inh,Rango-impB inh,Tb PFK KinaseGlo,Tb PFK inh-2
Cc1ccc(NC(=O)C(=O)NNC(=O)c2cccs2)cc1,1%,-2%,?,·,9%,?,-22%,?
Cc1cccc(OCC(=O)N2CCN(Cc3ccncc3)CC2)c1,0%,0%,-3%,0%,-1%,-1%,·,·
COC(=O)c1sc(NC(=O)c2cc(-c3ccccc3)nc3ccccc23)c(C#N)c1C,2%,-2%,6.7µM*,-44%,3%,-1%,8.5µM*,15µM*
CS(=O)(=O)c1ccc(C2=C(CNC(=O)c3nccs3)[C@H]3CC[C@@H](C2)N3Cc2ccco2)cc1,i,·,·,·,·,·,·,·
NC(=O)c1ccc(NC(=O)c2cccn(Cc3ccccc3)c2=O)cc1,-1%,·,·,·,·,·,·,·
CC[C@H](OC(C)=O)C(C[C@H](C)N(C)C)(c1ccccc1)c1ccccc1,i,-5%,-2%,·,-12%,-4%,·,·
NS(=O)(=O)c1ccc(NC(=S)NCc2cccc(Cl)c2)cc1,i,22%,?,-2%,-11%,-4%,1.5µM*,2.4µM*
CCN(CC)C(=O)c1ccc(NC(=O)c2c(C)noc2C)cc1,1%,10%,-2%,·,?,3%,·,·
O=C(O)CCN1C(=O)c2ccc(NC(=O)CSc3ccc(Cl)cc3)cc2C1=O,-6%,10%,?,1%,12%,1%,?,?
CN1C2CC(OC(=O)C(CO)c3ccccc3)CC1C1OC12 (stereo not drawn),-6%,14%,0%,-2%,12%,-1%,·,·
